These results are taken from PubChem BioAssay (NCATS).

The nature of assay [1]: Cell Viability - BJ (AID 421; calls by dose curve;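 note: potency is the fitted concentration of half-maximal effect; cells exposed to compound for 40 hours at 37 °C before readout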). As to conditions: BJ fibroblast viability, qHTS. A digest of the protocol:
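Quantitative HTS: ATP depletion in BJ cells after 40 hr compound exposure in complete culture medium, detected with CellTiter-Glo; AC50 from standard Hill fits.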
On the technique in general: qHTS replaces the single test concentration by a dilution series.

Assay [2] can be described thus: Cell Viability - Renal Proximal Tubule (AID 545). Note: nearly all actives have a fitted effect of over 40% in size. As to conditions: renal proximal tubule cells viability, primary cells of rat origin; activity change, negative = cytotoxicity: at 91.7 µM (top of the series). A digest of the protocol:
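Rat renal proximal tubule primary cells, 1000/well, exposed to compounds for 40 hr at 37 °C in complete medium; cellular ATP read by CellTiter-Glo luminescence. AC50 from concentration-response fitted with standard Hill equation.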

Assay [3] can be described thus: Cellular Toxicity (caspase-3) Jurkat (AID 655).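 Note: cells exposed to compound for 16 h at 37 °C before reading.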 As to conditions: Jurkat caspase-3 activation, luminescence; caspase-3 activation: at 92.2 µM (top of the series), DMSO = 0%, tamoxifen = 100%. A digest of the protocol: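 Jurkat cells (5000/well) in complete medium exposed 16 h at 37 C; caspase-3/7 activity read by Caspase-Glo luminescence after 20 min at room temperature. Normalized to DMSO and 100 uM tamoxifen; AC50 from Hill fits.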

Assay [4] can be described thus: MultiTox-Fluor Cytotoxicity Assay - LYMP1-001 - Dead Cells (AID 946). Note: potency is the fitted concentration of half-maximal effect. As to conditions: LYMP1-001 lymphoblastoid cells, dead-cell protease fluorescence; series mostly up to 92.2 µM. In a few lines: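 In this qHTS, 15 uM tetraoctylammonium bromide defined 100% and DMSO defined basal activity. Lymphoblastoid cells (LYMP1-001, 2500 per well) received compound for 16 hr at 37 C before a fluorogenic dead-cell substrate readout at 485/520 nm.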

A short description of assay [5]: Cell Viability - LYMP1-002 - Assay at 16 hr (AID 948).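 For activity change, negative = cytotoxicity: 0% = DMSO alone and full effect = 92 µM tetraoctylammonium bromide.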 Note: potency is the fitted concentration of half-maximal effect. As to conditions: LYMP1-002 lymphoblastoid cell viability; series mostly up to 92.2 µM. In a few lines:
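LYMP1-002 human lymphoblastoid cells, 2500/well, were treated with compounds for 16 hr at 37 C in complete medium. Viability was read as intracellular ATP by CellTiter-Glo luminescence, and AC50 was derived from a Hill fit to concentration-response data.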

Assay [6] can be described thus: MultiTox-Fluor Cytotoxicity Assay - LYMP1-002 - Live Cells (AID 955). Note: % is set by controls: 0 for no effect and ±100 for the full control effect. The conditions noted are these: LYMP1-002 lymphoblastoid live-cell protease fluorescence viability; series mostly up to 46.1 µM. A digest of the protocol:
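After 16 h compound exposure at 37 C, live LYMP1-002 lymphoblastoid cells (2500/well) were quantified by cleavage of cell-permeant GF-AFC substrate, read at 405/510 nm after 60 min. Concentration-response fitted with Hill equation for AC50.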

The nature of assay [7]: MultiTox-Fluor Cytotoxicity Assay - LYMP1-003 - Dead Cells (AID 961). Note: nearly all actives have a fitted effect of over 70% in size. Note: potency is the fitted concentration of half-maximal effect. As to conditions: LYMP1-003 lymphoblastoid cells, dead-cell protease fluorescence; series mostly up to 92.2 µM. In a few lines: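 Acute toxicity is scored as increased dead-cell protease activity in human lymphoblastoid LYMP1-003 cells after 16 h compound exposure in complete culture medium. Activity is normalized to DMSO basal and 15 uM tetraoctylammonium bromide as full response.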

A short description of assay [8]: Cell Viability - LYMP2-004 (AID 966).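 For activity change, negative = cytotoxicity: plate controls were DMSO only for no effect and tetraoctylammonium bromide control for full effect.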 Note: nearly all actives have a fitted effect of over 65% in size. Note: potency is the fitted concentration of half-maximal effect. The conditions noted are these: LYMP2-004 lymphoblastoid cell viability, qHTS; series mostly up to 92.2 µM. In a few lines:
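AC50 values come from Hill modelling of concentration-dependent loss of intracellular ATP, measured by CellTiter-Glo luminescence. Human LYMP2-004 lymphoblastoid cells (2500/well) were exposed to compound for 24 h at 37 C.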

Assay [9] in a line: Cell Viability - LYMP2-011 (AID 969). Note: nearly all actives have a fitted effect of over 60% in size. Note: potency is the fitted concentration of half-maximal effect. As to conditions: LYMP2-011 lymphoblastoid cells viability; series mostly up to 92.2 µM. A digest of the protocol: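 Cytotoxicity qHTS with ATP content as read-out: lymphoblastoid cells (2500/well) exposed to compound for 24 h at 37 C, then luciferase luminescence measured. Concentration-response data fitted with the standard Hill equation to give AC50.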

A short description of assay [10]: Cell Viability - LYMP2-017 (AID 972). For activity change, negative = cytotoxicity: % is set by controls: 0 for no effect and ±100 for the full control effect. Note: nearly all actives have a fitted effect of over 55% in size. Note: potency is the fitted concentration of half-maximal effect. The conditions noted are these: LYMP2-017 lymphoblastoid cell viability; series mostly up to 92.2 µM. In a few lines: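 CellTiter-Glo luminescence (cellular ATP, 30 min RT) measured cytotoxicity after 24 hr compound treatment at 37 C. Cells were a human lymphoblastoid line, LYMP2-017, plated at 2500/well and incubated 5 hr first; concentration-response fitted with Hill equation for AC50.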

A short description of assay [11]: Cell Viability - LYMP2-007 (AID 979).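 For activity change, negative = cytotoxicity: 0% = DMSO only and the negative end = 92 µM tetraoctylammonium bromide.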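 Note: cells exposed to compound for 24 h before reading; nearly all actives have a fitted effect of over 60% in size.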 Note: potency is the fitted concentration of half-maximal effect. As to conditions: LYMP2-007 lymphoblastoid cell viability; series mostly up to 92.2 µM. A digest of the protocol:
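AC50 values come from Hill-equation fits of luminescent intracellular ATP (CellTiter-Glo, 30 min, room temperature) following 24 h compound exposure at 37 C. Cells: LYMP2-007 lymphoblastoid line, 2500 per well, in complete culture medium.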

The nature of assay [12]: Cell Viability - LYMP2-014 (AID 983).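 For activity change, negative = cytotoxicity: plate controls were DMSO only for no effect and 92 µM tetraoctylammonium bromide for full effect.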 Note: nearly all actives have a fitted effect of over 50% in size. Note: potency is the fitted concentration of half-maximal effect. As to conditions: LYMP2-014 lymphoblastoid cells, viability qHTS; series mostly up to 92.2 µM. In a few lines:
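Intracellular ATP loss, read by luciferase luminescence, measures acute cytotoxicity after 24 h compound exposure of lymphoblastoid LYMP2-014 cells (2500/well, 37 C). Concentration-response data fitted to the Hill equation for AC50.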

Assay [13] in a line: Cell Viability - LYMP2-016 (AID 984). For activity change, negative = cytotoxicity: % is set by controls: 0 for no effect and ±100 for the full control effect. Note: nearly all actives have a fitted effect of over 55% in size. Note: potency is the fitted concentration of half-maximal effect. The conditions noted are these: LYMP2-016 lymphoblastoid cell viability, qHTS; series mostly up to 92.2 µM. In a few lines:
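Human lymphoblastoid LYMP2-016 cells, 2500 per well, treated with compounds for 24 h at 37 C. Viability read as intracellular ATP by CellTiter-Glo luminescence after 30 min at room temperature; AC50 from Hill fits of concentration-response.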

The nature of assay [14]: Cell Viability - LYMP2-018 (AID 985).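 For activity change, negative = cytotoxicity: plate controls were DMSO only for no effect and tetraoctylammonium bromide at 92 µM for full effect.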 Note: nearly all actives have a fitted effect of over 50% in size. Note: potency is the fitted concentration of half-maximal effect. As to conditions: LYMP2-018 lymphoblastoid cells, viability (qHTS); series mostly up to 92.2 µM. In a few lines: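 Viability read as CellTiter-Glo luminescence (cellular ATP) after 24 hr compound exposure at 37 C of 2500 LYMP2-018 lymphoblastoid cells/well, pre-plated 5 hr. Hill-equation modelling gave AC50.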
Assay [15] is described as follows: Cell Viability - LYMP2-020 (AID 986). Note: nearly all actives have a fitted effect of over 55% in size. Note: potency is the fitted concentration of half-maximal effect. The conditions noted are these: series mostly up to 92.2 µM. In a few lines:
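Cytotoxicity in qHTS format: luminescent ATP readout from CellTiter-Glo after 24 h compound exposure at 37 C in complete medium. LYMP2-020 lymphoblastoid cells were seeded at 2500/well; concentration-response data fitted to the Hill equation for AC50.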

The nature of assay [16]: Cell Viability - LYMP2-022 (AID 987). Note: nearly all actives have a fitted effect of over 55% in size. Note: potency is the fitted concentration of half-maximal effect. As to conditions: LYMP2-022 lymphoblastoid cell viability; series mostly up to 92.2 µM. In a few lines: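 Cytotoxicity read as decreased cellular ATP (CellTiter-Glo luminescence, 30 min room temperature) after 24 hours compound exposure of 2500 lymphoblastoid LYMP2-022 cells/well at 37 C. Concentration-response data fitted with standard Hill equation for AC50.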

The nature of assay [17]: Cell Viability - LYMP1-002 - Assay at 24 hr (AID 993). For activity change, negative = cytotoxicity: % is set by controls: 0 for no effect and ±100 for the full control effect. Note: potency is the fitted concentration of half-maximal effect. As to conditions: LYMP1-002 lymphoblastoid cells viability; series mostly up to 92.2 µM. In a few lines:
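qHTS cytotoxicity at 24 h: CellTiter-Glo ATP luminescence in lymphoblastoid line LYMP1-002 incubated with compound at 37 °C. Concentration-response modeled with the Hill equation for AC50; tetraoctylammonium bromide served as positive control.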

Assay [18] is described as follows: qHTS assay for environmental chemicals that activate the Aryl hydrocarbon Receptor (AhR) signaling pathway (AID 651777). Note: % of control where 0% means no effect; nearly all actives have a fitted effect of over 15% in size. The conditions noted are these: 1A2-DRE human hepatoma cells, luciferase, 24 h; activation: hits give high values. A digest of the protocol:
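Concentration–response screening used 1,200 1A2-DRE cells per well, 24 hr compound exposure (37 C, 5% CO2), and One-Glo luminescence as the AhR-driven CYP1A2 reporter signal.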

Assay [19] addresses Nuclear receptor subfamily 1 group I member 2 (Rattus norvegicus) (UniProt Q9R1A7). As to the kind of experiment: qHTS assay for small molecule activators of the rat pregnane X receptor (rPXR) signaling pathway (AID 651751; call rule not given here; note: 0% is about no effect). The conditions noted are these: rPXR reporter cells, luciferase (One-Glo), 24 h.
Assay [20] can be described thus: Cell Viability - HepG2 (AID 433; calls by dose curve;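 note: potency is the fitted concentration of half-maximal effect; potency for ATP loss meaning cytotoxicity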). The conditions noted are these: qHTS. A digest of the protocol:
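HepG2 cells, 1500 per well, treated 40 hr at 37 °C in complete medium; viability from intracellular ATP by CellTiter-Glo luminescence. Normalized to DMSO and 100 uM tamoxifen; AC50 from Hill fit of qHTS concentration-response.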

SMILES strings stand for the structures. Values joined by “and” are separate entries in the source; they are usually repeats but may differ in a detail not shown here. Equal entries are not always repeated. Values without a mark were called inactive. Records with an inconclusive call do not appear. Active and inactive are the calls of the source. Unless noted, calls come from the whole dose curve; as a rule, active = well fitted curve in the direction sought with a large enough effect; inconclusive = small, poorly fitted or top-dose-only effect, or another doubt; inactive = no such curve, though single readings can be large; an effect the other way counts as inactive or inconclusive.

Nuclear receptor subfamily 1 group I member 2 (Rattus norvegicus), sequence (Q9R1A7 whole entry, looked up): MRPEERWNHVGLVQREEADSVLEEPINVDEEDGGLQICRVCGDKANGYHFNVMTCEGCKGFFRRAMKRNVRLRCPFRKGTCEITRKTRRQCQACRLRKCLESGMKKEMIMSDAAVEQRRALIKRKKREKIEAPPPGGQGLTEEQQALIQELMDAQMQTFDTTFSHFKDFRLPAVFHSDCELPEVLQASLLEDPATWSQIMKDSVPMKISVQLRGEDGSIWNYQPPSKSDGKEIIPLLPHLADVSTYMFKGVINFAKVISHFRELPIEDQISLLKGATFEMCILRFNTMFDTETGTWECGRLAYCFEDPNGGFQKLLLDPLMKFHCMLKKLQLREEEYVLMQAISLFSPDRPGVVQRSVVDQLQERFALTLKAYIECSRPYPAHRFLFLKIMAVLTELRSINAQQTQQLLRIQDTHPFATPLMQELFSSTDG

`CC(C)(C)C(=O)C1C(=O)c2ccccc2C1=O`: the Potency in assay [1] was above 92 µM. In addition, the Potency result in [2], in assay [3], in assay [4], in assay [5], in assay [7] and in assay [8] was “inactive” each time. Further, the Potency entry in assay [9], in [10], in [11], in [12], in assay [13] and in assay [14] was “inactive” throughout. For the same compound, the Potency entry in assay [15], in [16] and in assay [17] was “inactive” throughout. In addition, the result in assay [6] was inactive. Moreover, the activation in assay [18] was 5.77%. In addition, the max response in [19] is -2.46%.
On to `C/C=C1/C(=O)C[C@H]2[C@@H]3CCC4=CC(=O)CC[C@]4(C)[C@H]3CC[C@]12C`, for which the Potency is above 92 µM in assay [1]; above 92 µM in assay [20]; 39.8 µM (active) in assay [4]; 50.1 µM (active) in assay [5]; 50.1 µM (active) in assay [7]; 50.1 µM (active) in assay [9]. The Potency was 50.1 µM (active) in assay [10]; 39.8 µM (active) in [11]; 50.1 µM (active) in assay [14]; 39.8 µM (active) in assay [15]; 39.8 µM (active) in assay [16]; 50.1 µM (active) in assay [17]. In assay [8], the Potency entry was “inactive”. The activation in assay [18] is 1.95%.
Regarding `O=Nc1ccc(Nc2ccccc2)cc1`, the Potency in assay [20] was above 92 µM.
In the case of `C=CC(=O)OCCCCCCOC(=O)C=C`, the Potency in assay [20] was above 92 µM; in assay [5] it was 39.8 µM (active); in assay [7], 31.6 µM (active); in assay [8], 39.8 µM (active); in [9], 39.8 µM (active); in assay [10] it was 39.8 µM (active). Besides, the Potency in assay [11] was 39.8 µM (active); in [12], 50.1 µM (active); in assay [13], 39.8 µM (active); in assay [14], 39.8 µM (active); in assay [15], 39.8 µM (active); in [16], 39.8 µM (active). Further, the Potency result in assay [3] was “inactive”. In addition, the activation in [18] is -0.448% and 0.963%. Moreover, in assay [19], the max response is -2.77% and -1.84%.
As to `Clc1nc2ccccc2nc1Cl`, the Potency in [1] and in [20] was above 92 µM throughout. Besides, the Potency result in assay [2], in assay [3], in assay [4], in assay [5], in [7] and in [8] was “inactive” each time. Also, the Potency entry in [9], in assay [12], in assay [13], in assay [14] and in assay [17] was “inactive” each time. In addition, the outcome in [6] was inactive. In addition, the activation in assay [18] was 0.0222%.
Consider `NC(=O)Nc1nc2ccccc2[nH]1`, for which the Potency in assay [1] and in [20] was above 92 µM each time. Further, the Potency entry in [2], in [3], in [4], in assay [5], in [7] and in assay [8] was “inactive” each time. Also, the Potency entry in assay [9], in assay [10], in assay [11], in assay [12], in [13] and in assay [14] was “inactive” throughout. The Potency result in assay [15], in [16] and in assay [17] was “inactive” throughout. Moreover, in assay [6], the compound was called inactive. Besides, the activation in assay [18] is 5.33%. Further, the max response in assay [19] was -2.46%.
For the compound `Cc1cc(-c2ccc(N=Nc3cc(S(=O)(=O)O)c4ccccc4c3N)c(C)c2)ccc1N=Nc1cc(S(=O)(=O)O)c2ccccc2c1N`, the Potency result in assay [3], in assay [4], in assay [8], in assay [16] and in [17] was “inactive” throughout. Further, the result in [6] was inactive. Further, in assay [18], the activation was 0.307%. Also, in assay [19], the max response was -3.26%.
In the case of `CCCCCCCC/C=C\CCCCCCCC(=O)N(CCO)CCO`, the Potency in [1] and in [20] was above 92 µM throughout. Moreover, in assay [3], the caspase-3 activation is 96.6% (active). Besides, the Potency result in assay [4], in [5], in assay [7], in [8], in assay [9] and in assay [10] was “inactive” throughout. The Potency entry in assay [11], in assay [12], in assay [13], in assay [14], in [15] and in [16] was “inactive” each time. Also, the Potency entry in [17] was “inactive”. For the same compound, the result in [6] was inactive. The activation in assay [18] is 2.99%. The max response in assay [19] was 3.59%.
